A short description of assay [1]: qHTS assay to identify aromatase inhibitors - cell viability counter screen (AID 743084).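 Further: cells stimulated with testosterone during compound exposure; nearly all actives have a fitted effect of over 55% in size.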 Further: potency means the concentration at half of the fitted maximal effect.
In assay [2] the target is Aryl hydrocarbon receptor (Homo sapiens) (UniProt P35869). As to the kind of experiment: qHTS assay to identify small molecule that activate the aryl hydrocarbon receptor (AhR) signaling pathway (AID 743085).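 Further: HG2L7.5c1 human HepG2 liver cells with stably integrated DRE-driven firefly reporter; series mostly up to about 70 µM; nearly all actives have a fitted effect of over 15% in size.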 The method, boiled down: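 Reporter assay in engineered HepG2 line HG2L7.5c1, whose plasmid carries twenty dioxin responsive elements upstream of firefly luciferase. Treatment lasted 24 h at 37C; ONE-Glo luminescence gauged induction.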

Assay [3] can be described thus: qHTS assay to identify small molecule that activate the aryl hydrocarbon receptor (AhR) signaling pathway - cell viability counter screen (AID 743086).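 Further: HepG2 liver cells carrying the AhR DRE luciferase reporter; series mostly up to about 70 µM; nearly all actives have a fitted effect of over 45% in size.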 The method, boiled down:
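HepG2-AhR-luc (HG2L7.5c1) cells, 4000/well, were preincubated 5 h at 37C, exposed to compound in qHTS format for 24 hr at 37C, then given CellTiter-Fluor for 30 min; viability was read as fluorescence in the reporter wells.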

In assay [4] the target is Peroxisome proliferator-activated receptor gamma (Homo sapiens) (UniProt P37231). The experiment in a line: qHTS assay to identify small molecule agonists of the peroxisome proliferator-activated receptor gamma (PPARg) signaling pathway (AID 743094; active means well fitted activation curve with a large enough effect in the signal ratio in the repeat runs, not every such curve was filed as active; the % refers to the signal ratio). The method, boiled down: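 Following 5 h plating at 37C, PPARg-bla HEK293H cells receive compound or DMSO for 17 h; fluorescence intensity is recorded after LiveBLAzer B/G loading for 1 h at room temperature.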

Assay [5] has the same target. As to the kind of experiment: qHTS assay to identify small molecule antagonists of the peroxisome proliferator-activated receptor gamma (PPARg) signaling pathway (AID 743191; calls by dose curve; further: series mostly up to about 63 µM; nearly all actives have a fitted effect of over 30% in size). The method, boiled down:
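GeneBLAzer PPARg UAS-bla HEK293H cells carrying a UAS-driven beta-lactamase reporter were plated at 3000 cells/well, preincubated 5 h at 37C, then given compound for 17 h at 37C; LiveBLAzer B/G FRET substrate was read after 1 h at room temperature.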

Assay [6] can be described thus: qHTS assay to identify small molecule antagonists of the peroxisome proliferator-activated receptor gamma (PPARg) signaling pathway - cell viability counter screen (AID 743194). Further: nearly all actives have a fitted effect of over 55% in size. The note with it: Potency: co-treated with 50 nM rosiglitazone. The method, boiled down:
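PPARg-UAS-bla HEK293H cells were plated, rested 5 h at 37 C, then treated with compounds plus rosiglitazone (50 nM final) for 17 h at 37 C; viability was then read by CellTiter-Glo luminescence after 30 min at room temperature.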

Assay [7] is described as follows: qHTS assay for small molecule agonists of the antioxidant response element (ARE) signaling pathway (AID 743202; active means well fitted activation curve with a large enough effect in the signal ratio in the repeat runs, not every such curve was filed as active; the % refers to the signal ratio). The method, boiled down: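 Read-out: LiveBLAzer B/G FRET substrate fluorescence after 2 h at room temperature, following 16 h compound treatment at 37 C of HepG2 cells carrying an ARE-driven beta-lactamase reporter.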
A short description of assay [8]: qHTS assay for small molecule agonists of the antioxidant response element (ARE) signaling pathway - cell viability counter screen (AID 743203; calls by dose curve; further: nearly all actives have a fitted effect of over 55% in size). The method, boiled down: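 Compounds in DMSO were pinned onto ARE-bla HepG2 cells plated 5 hrs earlier at 2,000 cells/well. Sixteen hours later at 37C/5% CO2, CellTiter-Glo was added and luminescence measured after 30 min at room temperature.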

Assay [9] in a line: qHTS assay for small molecule activators of the heat shock response signaling pathway - cell viability counter screen (AID 743209). Further: nearly all actives have a fitted effect of over 50% in size. The method, boiled down: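 Counter screen for cytotoxicity in HeLa HSE-bla reporter cells. Treatment was 5 h at 37 C; viability was detected by luminescent ATP assay (CellTiter-Glo) in the same wells as the beta-lactamase read.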
A short description of assay [10]: qHTS assay for small molecule activators of the heat shock response signaling pathway (AID 743210; active means well fitted activation curve with a large enough effect in the signal ratio in the repeat runs, with a control signal flat, not every such curve was filed as active; the % refers to the signal ratio; further: series mostly up to about 63 µM). The method, boiled down:
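HSE-bla HeLa cells (beta-lactamase reporter under heat shock response elements) were exposed to compounds for 5 h at 37 C, then loaded with LiveBLAzer B/G FRET substrate for 2.5 h at room temperature before fluorescence reading.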

A short description of assay [11]: qHTS assay to identify small molecule agonists of the peroxisome proliferator-activated receptor delta (PPARd) signaling pathway - cell viability counter screen (AID 743211). Further: nearly all actives have a fitted effect of over 55% in size. The method, boiled down: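 Multiplexed format: after the 2 h room-temperature LiveBLAzer B/G FRET step, CellTiter-Glo was added to the same wells. Luminescence after 30 min gave cell viability; compound exposure was 17 h at 37C.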

Assay [12] in a line: qHTS assay to identify small molecule antagonists of the peroxisome proliferator-activated receptor delta (PPARd) signaling pathway - cell viability counter screen (AID 743213). Further: nearly all actives have a fitted effect of over 50% in size. The method, boiled down:
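PPARd-bla HEK293H cells (3000/well) got compound plus 300 nM L165041 agonist for 17 h at 37 C. Viability in the same wells came from CellTiter-Glo luminescence after 30 min at room temperature.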

Assay [13] in a line: qHTS assay to identify small molecule agonists of the farnesoid-X-receptor (FXR) signaling pathway - cell viability counter screen (AID 743218). Further: nearly all actives have a fitted effect of over 45% in size. The method, boiled down:
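After 16 h at 37 C with test compounds, FXR-bla HEK 293T cells were given LiveBLAzer B/G substrate for 2 h at RT and then CellTiter-Glo; luminescence was taken after 30 min.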

A short description of assay [14]: qHTS assay to identify small molecule antagonists of the farnesoid-X-receptor (FXR) signaling pathway - cell viability counter screen (AID 743221; active means well fitted cell-killing curve with a large enough effect in the repeat runs, not every such curve was filed as active; further: nearly all actives have a fitted effect of over 50% in size). The method, boiled down:
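CellTiter-Glo, 30 min RT, luminescence; same wells as the LiveBLAzer FRET read. Cells: FXR-UAS-bla HEK 293T. Treatment: compound with chenodeoxycholic acid 50 uM final, 16 h at 37 C.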

Assay [15] concerns the target Vitamin D3 receptor (Homo sapiens) (UniProt P11473). The experiment in a line: qHTS assay to identify small molecule agonists of the vitamin D receptor (VDR) signaling pathway (AID 743222; calls by dose curve). The method, boiled down: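 VDR-bla cells were seeded, left 4 h, treated with compounds in DMSO for 16 h, incubated 2 h at RT with B/G FRET substrate, and read for fluorescence.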

Assay [16] concerns the target Peroxisome proliferator-activated receptor delta (Homo sapiens) (UniProt Q03181). As to the kind of experiment: qHTS assay to identify small molecule agonists of the peroxisome proliferator-activated receptor delta (PPARd) signaling pathway (AID 743212; calls by dose curve). The method, boiled down: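 GeneBLAzer PPARd UAS-bla HEK293H cells (beta-lactamase reporter under UAS control), plated and rested 5 h at 37 C, then exposed to compounds in DMSO at 37 C; LiveBLAzer B/G FRET substrate added, 2 h room temperature, fluorescence read.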

For assay [17] the target is unchanged. As to the kind of experiment: qHTS assay to identify small molecule antagonists of the peroxisome proliferator-activated receptor delta (PPARd) signaling pathway (AID 743215; active means well fitted inhibition curve with a large enough effect in the signal ratio in the repeat runs, not every such curve was filed as active; the % refers to the signal ratio;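 further: cells stimulated with agonist L165041 at 300 nM final during compound exposure; series mostly up to about 62 µM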). The method, boiled down:
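With L165041 present at 300 nM final, compounds were incubated 17 h at 37 C on PPARd UAS-bla HEK293H cells. A FRET-based beta-lactamase substrate was then applied for 2 h at room temperature and fluorescence intensity recorded.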

The target of assay [18] is Bile acid receptor (Homo sapiens) (UniProt Q96RI1). As to the kind of experiment: qHTS assay to identify small molecule antagonists of the farnesoid-X-receptor (FXR) signaling pathway (AID 743217; active means well fitted inhibition curve with a large enough effect in the signal ratio in the repeat runs, not every such curve was filed as active; the % refers to the signal ratio). The method, boiled down: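 In this cell-based antagonist screen, inhibition of CDCA-driven (50 uM final) UAS-beta-lactamase expression in HEK 293T cells was measured by FRET fluorescence following 16 h compound exposure at 37 °C.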

Assay [19] shares this target. The experiment in a line: qHTS assay to identify small molecule agonists of the farnesoid-X-receptor (FXR) signaling pathway (AID 743220; active means well fitted activation curve with a large enough effect in the signal ratio in the repeat runs, not every such curve was filed as active; the % refers to the signal ratio). The method, boiled down: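 Beta-lactamase reporter under UAS control in GeneBLAzer FXR HEK 293T cells (5000/well) measured with LiveBLAzer FRET substrate after 2 h at room temperature. Compound exposure lasted 16 h at 37C.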
For assay [20], the target named is Vitamin D3 receptor (Homo sapiens) (UniProt P11473). As to the kind of experiment: qHTS assay to identify small molecule antagonists of the vitamin D receptor (VDR) signaling pathway (AID 743223; active means well fitted inhibition curve with a large enough effect in the signal ratio in the repeat runs, not every such curve was filed as active; the % refers to the signal ratio). The method, boiled down:
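After VDR-bla cells are plated and left 4 h at 37C, DMSO-dissolved compounds and 3 nM (final) calcitriol agonist are added. Incubation continues 16 h at 37C; FRET beta-lactamase substrate then develops 2 h at room temperature.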

Inconclusive results are not listed. Unmarked numbers belong to inactive results. Active and inactive are the calls of the source. Unless noted, the call rests on the fitted dose curve; in most records, active means well fitted curve in the direction sought with a large enough effect in the repeat runs; inconclusive means weak or mixed curves; inactive means no such curve, though single readings can be large; an effect the other way counts as inactive or inconclusive.

Peroxisome proliferator-activated receptor gamma (Homo sapiens), sequence (P37231 whole entry, looked up): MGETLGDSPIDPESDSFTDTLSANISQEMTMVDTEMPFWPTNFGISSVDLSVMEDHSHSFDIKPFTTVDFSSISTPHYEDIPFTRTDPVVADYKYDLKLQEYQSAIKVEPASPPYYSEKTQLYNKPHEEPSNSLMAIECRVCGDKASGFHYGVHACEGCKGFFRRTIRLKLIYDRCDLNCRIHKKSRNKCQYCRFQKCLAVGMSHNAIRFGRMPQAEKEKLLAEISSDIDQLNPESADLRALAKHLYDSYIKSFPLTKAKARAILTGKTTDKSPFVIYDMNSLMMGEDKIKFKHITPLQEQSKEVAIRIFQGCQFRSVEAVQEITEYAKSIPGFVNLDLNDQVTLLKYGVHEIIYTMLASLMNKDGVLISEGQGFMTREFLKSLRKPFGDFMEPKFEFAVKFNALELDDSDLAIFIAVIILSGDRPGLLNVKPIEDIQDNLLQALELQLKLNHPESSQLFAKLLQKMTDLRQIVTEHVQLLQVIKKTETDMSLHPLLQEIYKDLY
Peroxisome proliferator-activated receptor delta (Homo sapiens), sequence (Q03181 whole entry, looked up): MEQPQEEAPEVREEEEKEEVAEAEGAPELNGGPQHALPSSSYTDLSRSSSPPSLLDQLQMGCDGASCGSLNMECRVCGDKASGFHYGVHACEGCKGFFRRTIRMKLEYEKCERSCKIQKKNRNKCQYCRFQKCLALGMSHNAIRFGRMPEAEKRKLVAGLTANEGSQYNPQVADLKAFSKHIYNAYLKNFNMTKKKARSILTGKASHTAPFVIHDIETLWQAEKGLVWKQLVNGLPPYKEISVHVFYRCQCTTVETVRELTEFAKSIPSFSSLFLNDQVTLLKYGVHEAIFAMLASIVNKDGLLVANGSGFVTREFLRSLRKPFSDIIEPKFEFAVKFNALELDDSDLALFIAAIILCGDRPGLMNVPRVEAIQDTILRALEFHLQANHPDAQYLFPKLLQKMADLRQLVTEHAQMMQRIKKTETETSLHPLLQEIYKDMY
Aryl hydrocarbon receptor (Homo sapiens), sequence (P35869 whole entry, looked up): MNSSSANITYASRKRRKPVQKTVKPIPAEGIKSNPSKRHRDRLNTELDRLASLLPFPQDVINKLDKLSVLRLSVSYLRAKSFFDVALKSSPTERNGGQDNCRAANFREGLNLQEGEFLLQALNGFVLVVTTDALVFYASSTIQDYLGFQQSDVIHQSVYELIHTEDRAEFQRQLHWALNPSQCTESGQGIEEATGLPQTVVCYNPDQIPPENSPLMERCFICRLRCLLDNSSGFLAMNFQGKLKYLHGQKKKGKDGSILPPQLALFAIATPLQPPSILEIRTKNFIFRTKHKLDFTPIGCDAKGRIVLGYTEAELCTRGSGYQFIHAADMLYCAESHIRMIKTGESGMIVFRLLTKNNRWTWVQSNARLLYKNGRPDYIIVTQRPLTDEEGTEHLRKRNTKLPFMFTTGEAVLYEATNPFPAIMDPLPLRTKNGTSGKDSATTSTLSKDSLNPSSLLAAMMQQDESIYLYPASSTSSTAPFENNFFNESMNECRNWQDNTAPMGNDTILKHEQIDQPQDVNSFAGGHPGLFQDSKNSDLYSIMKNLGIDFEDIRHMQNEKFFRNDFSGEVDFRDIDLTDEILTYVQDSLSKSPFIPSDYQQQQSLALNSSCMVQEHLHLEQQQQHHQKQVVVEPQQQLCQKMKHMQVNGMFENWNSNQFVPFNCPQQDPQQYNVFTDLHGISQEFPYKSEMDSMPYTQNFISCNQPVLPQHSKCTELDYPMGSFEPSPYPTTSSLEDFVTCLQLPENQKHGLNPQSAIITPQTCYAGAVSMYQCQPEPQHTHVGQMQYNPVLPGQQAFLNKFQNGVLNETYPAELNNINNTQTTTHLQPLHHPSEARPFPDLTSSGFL
Vitamin D3 receptor (Homo sapiens), sequence (P11473 whole entry, looked up): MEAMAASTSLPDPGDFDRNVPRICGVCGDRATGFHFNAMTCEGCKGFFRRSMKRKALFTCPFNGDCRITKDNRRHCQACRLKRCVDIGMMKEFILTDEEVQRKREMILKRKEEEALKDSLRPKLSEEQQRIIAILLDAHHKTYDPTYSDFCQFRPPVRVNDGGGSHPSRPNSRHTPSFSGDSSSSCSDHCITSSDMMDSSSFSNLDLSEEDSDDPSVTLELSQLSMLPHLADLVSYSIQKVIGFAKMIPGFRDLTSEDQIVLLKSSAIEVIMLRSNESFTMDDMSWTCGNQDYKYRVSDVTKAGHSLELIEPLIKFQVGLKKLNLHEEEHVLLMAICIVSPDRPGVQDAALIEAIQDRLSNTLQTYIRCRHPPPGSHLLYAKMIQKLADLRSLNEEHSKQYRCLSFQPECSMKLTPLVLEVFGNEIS
Bile acid receptor (Homo sapiens), sequence (Q96RI1 whole entry, looked up): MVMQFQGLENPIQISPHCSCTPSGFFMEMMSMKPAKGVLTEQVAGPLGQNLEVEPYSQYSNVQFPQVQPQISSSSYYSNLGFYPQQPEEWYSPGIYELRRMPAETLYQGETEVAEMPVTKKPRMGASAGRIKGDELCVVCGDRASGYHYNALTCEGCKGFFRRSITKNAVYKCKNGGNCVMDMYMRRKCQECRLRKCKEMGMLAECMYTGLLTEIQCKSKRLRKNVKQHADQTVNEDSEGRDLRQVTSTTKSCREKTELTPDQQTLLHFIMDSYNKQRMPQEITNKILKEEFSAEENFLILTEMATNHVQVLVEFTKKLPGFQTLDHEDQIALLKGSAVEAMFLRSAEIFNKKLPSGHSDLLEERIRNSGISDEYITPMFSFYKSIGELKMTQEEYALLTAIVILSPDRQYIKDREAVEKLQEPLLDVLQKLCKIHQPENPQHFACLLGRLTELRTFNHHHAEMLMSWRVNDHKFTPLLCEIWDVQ

Turning to `C=COC(C)=O`, the Potency result in assay [1], in assay [2], in assay [3], in assay [4], in [5] and in [6] was “inactive” each time. For the same compound, the Potency result in [7], in assay [8], in assay [9], in assay [11], in assay [12] and in assay [13] was “inactive” each time. In addition, the Potency result in assay [14] was “inactive”. The outcome in assay [10] and in assay [15] was inactive.
On to `CC1C(=O)C[C@]2(C(C)C)C[C@H]12` (some centres not stated), for which the Potency result in assay [1], in [2], in assay [3], in assay [4], in assay [5] and in assay [6] was “inactive” throughout. The Potency entry in assay [7], in assay [8], in [9], in [11], in assay [12] and in assay [17] was “inactive” each time. In addition, the Potency result in assay [18], in assay [13] and in assay [14] was “inactive” each time. For the same compound, the compound was called inactive in assay [10], in assay [16], in assay [19], in assay [15] and in assay [20].
As to `CCCN(CCC)c1c([N+](=O)[O-])cc(S(C)(=O)=O)cc1[N+](=O)[O-]`, the Potency result in assay [1], in assay [2], in assay [3], in assay [4], in assay [5] and in assay [6] was “inactive” each time. Besides, the Potency entry in assay [7], in assay [9], in assay [11], in assay [12], in assay [13] and in [14] was “inactive” in each case. For the same compound, the compound was called inactive in assay [16].
`CC(C)(CCl)C(=O)Cl`: the Potency entry in assay [1], in [2], in [3], in assay [4], in assay [5] and in [6] was “inactive” each time. Besides, the Potency entry in assay [7], in assay [9], in assay [11], in assay [17] and in assay [13] was “inactive” in each case. Moreover, the result in assay [16] and in [20] was inactive.
On to `O=[N+]([O-])C(Br)(CO)CO`, for which the Potency in assay [1] was 61.1 µM (active). In addition, the Potency entry in assay [2], in assay [3], in [4], in assay [5], in assay [6] and in [8] was “inactive” throughout. Further, the Potency result in assay [9], in assay [11], in [12], in assay [17], in assay [18] and in [13] was “inactive” each time. The compound was classed as inactive in assay [10], in assay [16] and in [19].
For `Cn1cc[n+](C)c1` (tested in a mixture with another compound), the Potency result in [1], in assay [2], in [3], in assay [4], in assay [5] and in [6] was “inactive” each time. In addition, the Potency entry in [7], in assay [8], in assay [9], in [11], in assay [17] and in assay [18] was “inactive” in each case. For the same compound, the Potency entry in assay [13] and in [14] was “inactive” in each case. The result in [10], in assay [16] and in assay [19] was inactive.
Regarding `CCCN(CCCl)c1c([N+](=O)[O-])cc(C(F)(F)F)cc1[N+](=O)[O-]`, the Potency entry in assay [1], in [2], in assay [3], in [4], in assay [5] and in [6] was “inactive” throughout. For the same compound, the Potency result in assay [7], in assay [8], in [9], in assay [11], in assay [12] and in assay [18] was “inactive” in each case. Also, the Potency entry in [13] and in assay [14] was “inactive” in each case. In addition, the compound was classed as inactive in assay [10], in assay [16], in assay [19], in [15] and in assay [20].
As for `Brc1ccccc1`, the Potency result in assay [1], in [2], in assay [3], in [4], in [5] and in [6] was “inactive” throughout. Further, the Potency entry in assay [7], in assay [8], in assay [9], in assay [12], in [17] and in assay [13] was “inactive” in each case. For the same compound, the Potency entry in assay [14] was “inactive”. The outcome in assay [10], in assay [16] and in [15] was inactive.
For `CCOS(C)(=O)=O`, the Potency entry in assay [1], in assay [2], in assay [3], in assay [4], in [5] and in assay [6] was “inactive” in each case. The Potency result in assay [7], in assay [8], in assay [9], in [11], in [12] and in assay [17] was “inactive” throughout. In addition, in [18], the Potency result is “inactive”. The compound was classed as inactive in [10], in assay [16], in assay [19], in [15] and in assay [20].

For the origin of these results see PubChem BioAssay (Tox21).
